Screening data from PubChem.
Marburg entry inh = inhibitors of Marburg virus binding or cell entry | 300,000 tested, 1.8% active | Marburg virus pseudotyped entry inhibition, cell reporter | Potency, µM (doses to about 37.8 µM), hits mostly inhibitors; calls by dose curve; tested in HEK293 cells
HCMV antiviral = inhibitors of human cytomegalovirus. HFF cells, HCMV-luciferase reporter, 72 h; stronger effect = lower value. AID 1259415. activity change, negative = inhibition, % at 57.5 µM. 410,000 tested, 4.5% active; in the data active = activity change below about -60%; inconclusive = no clear call, values can overlap the other calls; inactive = above about -39%
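Two compound doses tested in HFFs infected with HCMV-luciferase, MOI 1 PFU/cell, 72 h at 37C. Lysate luminescence read with OneGlo; data normalized against buffer-only and 10uM Salinomycin inhibitor controls.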
FMDV antiviral = antivirals against foot and mouth disease virus; FMDV antiviral cell-based qHTS; AID 1159524; 410,000 tested, 1.2% active; Potency, µM (top dose mostly 57.9 µM), usual class: inhibitors; calls by dose curve; tested in HEK293T cells; note: read-out not given here; nearly all actives have a fitted effect of over 45% in size
LASV entry inh = Lassa virus entry inhibition | Lassa virus pseudotype entry inhibition, cell reporter | Potency, µM (series often up to 37.9 µM), actives largely listed as inhibitors | 300,000 tested, 1.2% active; calls by dose curve; tested in HEK293 cells; note: nearly all actives have a fitted effect of over 50% in size
A number is an active result; n = inactive; u = inconclusive; x = not tested or not shown; ! = a repeat was not active. In the library only some 6.2% were active in any assay of this set; here they are far more common.

SMILES	Marburg entry inh	HCMV antiviral	FMDV antiviral	LASV entry inh
O=C(N/N=C/c1ccc(F)cc1)c1cc(-c2ccc3c(c2)OCO3)n[nH]1	n	n	n	8.9µM
COc1ccc(Cn2c(C(=O)O)c(CNCc3ccc(SC)cc3)c3ccc(OC)cc32)cc1	x	-91	u	u
CCN1CCc2c(sc(-n3cccc3)c2C(CCC(C)C)NC(=O)NCCC(=O)OC)C1 (stereo not given)	x	n	n	u
CC(=O)n1cc(C(C[N+](=O)[O-])SCCN)c2ccccc21 (stereo not given)	21µM	x	u	u
Cc1cc(C)c(C)c(S(=O)(=O)NCC(=O)NCC2CCCCC2)c1C	u	-61.6	n	n
CCC1CCCCN1CCCNC(=O)c1ccc2c(c1)N(Cc1ccc(Cl)cc1)C(=O)c1ccccc1S2(=O)=O (stereo not given)	u	-105.9	n	u
CCOC(=O)N1CCN(Cc2nc3cc(NC(=O)c4ccc([N+](=O)[O-])cc4)ccc3n2C(C)C)CC1	u	-83	n	n
Nc1nc2n(n1)[C@@H](c1cccs1)C[C@H](c1ccc(F)cc1)N2	n	x	x	x
O=C(c1cc(-c2ccncc2)nc2ccccc12)N1CCN(Cc2ccccc2)CC1	7.94µM	n	n	u
COC[C@@H](O)[C@H]1OCc2cccc(OC)c2[C@H]1C=Cc1ccccc1	n	x	x	x
CCN(c1ccccc1)S(=O)(=O)c1ccc(C(=O)Nc2nnc(-c3ccco3)o2)cc1	x	-77	u	x
Cc1cc(-c2csc(NCc3ccccc3)n2)c(C)n1C	n	x	n	n
c1ccc2sc(C3CCN(Cc4nnnn4Cc4ccc5c(c4)OCO5)CC3)nc2c1	u	u	20µM	u
Cc1ccc2c(c1)-c1c(cnn1CC(=O)N1CCN(c3ccccc3F)CC1)CO2	n	-87	n	x
COc1ccc(NC(=O)C2CCN(S(=O)(=O)c3c(C)noc3/C=C/c3ccco3)CC2)cc1	n	-67	n	n
CCCn1c(N)c(N(CCOC)C(=O)c2ccc(N3CCCC3=O)cc2)c(=O)[nH]c1=O	n	n	n	n
Cc1ccc(NC(=O)C(=O)Nc2ccccn2)cc1	1.1µM	n	u	2.9µM
S=C(NCCc1ccccn1)Nc1ccc(Cl)cc1	u	-78	n	n
Cc1ccc(-c2nnc(Nc3cccc(O)c3)c3ccccc23)cc1S(=O)(=O)N1CCN(C)CC1	n	n	n	n
CNC(=S)N/N=C(\C)c1ccc(C(C)(C)C)cc1	u	n	n	n
CCOc1ccccc1CNC(=O)C1=C(C)C(=O)OC12CCN(C(C)=O)CC2	x	n	n	n
COc1ccc(NC(=O)C2=C(C)Nc3nc(SCc4ccc(Cl)cc4)nn3C2c2cccc(OC)c2OC)cc1 (stereo not given)	x	u	n	n
CCc1ccc2nc(N(CCCN(C)C)C(=O)c3ccc(S(=O)(=O)N(C)C4CCCCC4)cc3)sc2c1	u	-86	n	u
C=CCN1CCC(=O)C(C(=O)OCC)=C1C(=O)OCC	x	n	n	x
CCc1cccc(OCC(=O)Nc2ccc(S(=O)(=O)Nc3cc(C)nc(C)n3)cc2)c1	n	n	n	n
SMILES	Marburg entry inh	HCMV antiviral	FMDV antiviral	LASV entry inh
O=C(O)c1cccc(COc2ccccc2Cl)c1	0.411µM	u	1.41µM	0.517µM
COc1ccc(NCc2cccn2-c2nnc(N3CCC(C)CC3)s2)c(OC)c1	x	n	2µM	n
Cn1cnc([N+](=O)[O-])c1Oc1cccc(O)c1	n	n	39.8µM	n
CCC1CN(C(=O)Nc2cc(C)cc(C)c2)c2ccccc2O1 (stereo not given)	x	n	n	u
CCOC(=O)Cc1csc(NC(=O)CCc2ccc(S(=O)(=O)N3CCOCC3)cc2)n1	n	n	x	n
CC(=O)c1ccc(N2CCN(C(=O)CCC(=O)c3cccs3)CC2)cc1	n	-82	n	n
COCCn1c(SCC(=O)Nc2nc(C)c(Cl)cc2Cl)nc2ccccc21	u	u	n	23µM
Cc1[nH]c2ccccc2c1SCC(=O)NC1CCCCC1	x	-64	n	x
CCOC(=O)c1ccc(N2C(=O)c3[nH]nc(-c4ccc(OCC)cc4)c3C2c2ccc(OC)cc2OC)cc1 (stereo not given)	u	n	n	u
Clc1ccc(-c2cn3nc4c(nc3n2)CCCC4)cc1	u	u	11µM	0.71µM
COc1ccc(-c2c(C)[nH]n3c(=O)c(Cc4ccccc4)c(C)nc23)cc1	u	-88.2	n	u
OC(c1cc(C(F)(F)F)nc2c(C(F)(F)F)cccc12)C1CCCCN1 (stereo not given)	x	-99	u	x
CN1CCCN(c2ncnc3scc(-c4ccc(F)cc4)c23)CC1	x	n	n	x
COC(=O)c1ccccc1NC(=O)Cn1c(=O)n(CCCCC(=O)NCc2ccc3c(c2)OCO3)c(=O)c2ccccc21	n	n	n	n
Fc1ccc(-[n+]2nc(Nc3ccccc3)sc2-c2c3ccccc3cc3ccccc23)cc1	x	-97.5	39.8µM	x
COc1ccc(CNC(=S)N/N=C(/C)c2ccccc2)cc1	u	n	n	14µM
Cc1[nH]c2ccccc2c1/C=C/C(=O)c1ccccc1	n	n	n	u
O=C(CSc1c[nH]c2ccccc12)NC1CCCC1	x	n	n	x
COc1cc(-c2cnc3ccccc3c2)cc2c1OCCN(C(=O)CCC(=O)c1ccc(F)cc1)C2	x	x	n	x
O=C(Nc1cnn(Cc2ccc(Cl)cc2Cl)c1)c1noc2c1CCc1ccccc1-2	u	n	n	n
Cc1ccccc1OCC(=O)Nc1nnc(-c2ccncc2)s1	n	-93	n	n
O=C(/C=C/c1ccc(F)cc1)NCC1Cc2cccc(-c3ncccn3)c2O1 (stereo not given)	x	x	n	x
O=C(Nc1ccc(Oc2ccccc2)cc1)c1ccc(F)c(S(=O)(=O)N2CCN(c3cccc(Cl)c3)CC2)c1	x	-70	u	u
Cc1cnc(NC(=O)C(C)(C)n2cc(-c3ccc4c(c3)OCCO4)cn2)s1	x	n	x	x
O=C1CCc2cc(S(=O)(=O)NCCC(=O)N3CCN(c4cccc(Cl)c4)CC3)ccc2N1	n	u	15.8µM	u
SMILES	Marburg entry inh	HCMV antiviral	FMDV antiviral	LASV entry inh
CCOC(=O)N1CCN(Cc2nc3cc(NC(=O)CC(C)C)ccc3n2C(C)C)CC1	u	-95	n	n
CCCOc1ccc(C(=O)Nc2ccc(Cl)cn2)cc1	6.31µM	n	u	17.8µM
COc1ccc(S(=O)(=O)N2CCC(Oc3ccc(-n4cnnn4)cc3)CC2)cc1OC	n	-64	n	n
C[C@]12CC[C@@H]3c4ccc(O)cc4CC[C@H]3[C@@H]1CC[C@@H]2OC(=O)CCC(=O)O	n	-100	n	n
COc1ccc(CC(=O)NNC(=S)NC(=O)c2cccnc2)cc1	u	n	n	n
O=[N+]([O-])c1ccccc1Nc1c2ccccc2nc2ccccc12	u	-62	n	u
Cc1ccc(S(=O)(=O)CC(=O)Nc2ccc(S(=O)(=O)Nc3ccccn3)cc2)cc1	x	n	n	x
Cc1cccc(OCC(=O)Nc2ccc3c(c2)nc(CCN2CCC(C)CC2)n3C)c1	x	-69	n	x
CC(C)(C)OC(=O)N[C@H]1C=C[C@@H](CC(=O)OCC(F)(F)F)C1	x	n	x	x
CCOc1ccc(C2c3c(oc4ccc(C)cc4c3=O)C(=O)N2Cc2ccc3c(c2)OCO3)cc1OC (stereo not given)	n	n	n	n
O=[N+]([O-])c1ccc(/C=N/Nc2nc(N3CCCCC3)nc(N3CCCCC3)n2)o1	21µM	n	n	u
COc1ccc(NC(=O)c2ccc(NC(=O)CCS(=O)(=O)c3cccs3)cc2)cc1Cl	u	n	n	n
COc1ccccc1C(CCNCc1ccc(N(C)C)cc1)c1ccc(OC(C)C)cc1 (stereo not given)	x	-101	u	x
